# TRHR enhancer: allosterically enhances the human TRH receptor; TRHR cells, fluo-8 calcium fluorescence, EC20 TRH enhancement; hit rate 0.66% among 360,000; enhancement, % at 2 µM; P34981; AID 493056; in the data active = enhancement above about 30%; also: 0% is about no effect
# Target sequence (P34981 whole entry, looked up): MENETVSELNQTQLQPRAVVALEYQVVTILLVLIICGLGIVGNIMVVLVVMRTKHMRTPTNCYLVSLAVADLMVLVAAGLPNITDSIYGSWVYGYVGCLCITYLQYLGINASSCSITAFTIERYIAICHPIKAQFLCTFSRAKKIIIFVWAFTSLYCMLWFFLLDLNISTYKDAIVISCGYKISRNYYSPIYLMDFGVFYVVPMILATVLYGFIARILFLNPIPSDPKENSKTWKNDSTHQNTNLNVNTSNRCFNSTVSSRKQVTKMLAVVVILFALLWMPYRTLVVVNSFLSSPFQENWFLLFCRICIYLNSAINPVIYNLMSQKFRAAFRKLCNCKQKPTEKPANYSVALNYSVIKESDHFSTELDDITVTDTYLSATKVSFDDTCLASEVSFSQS
#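 Enhancer read-out: after compound pinning and an initial kinetic agonist-mode read, an EC20 of TRH (10 nM final) was injected and fluo-8 calcium signal (Ex 480/Em 530) followed at 1 s/cycle for 100 cycles in TRHR-expressing cells.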
# D1 agonist: activates the human D1 dopamine receptor | HEK293 T-REx D1 cells, calcium flux, agonist mode | activation, % at 2 µM | hit rate 1% among 360,000 | AID 504660; also: 0% is about no effect
#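 Agonism was scored from calcium flux recorded over 180 s (1 read/s) after pintool compound addition, following a 10-cycle baseline. Cells were inducible force-coupled HEK293 TREx D1, plated overnight at 30 C and loaded with no-wash calcium dye.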
# D1 antagonist: blocks dopamine activation of the human D1 receptor | HEK293 TREx D1 cells, calcium flux, dopamine EC80; stronger effect = lower value | activity change, negative = inhibition, % at 10 µM | hit rate 3.2% among 360,000 | AID 504652; in the data active = activity change below about -30%; also: % is scaled to controls: 0 for no effect and ±100 for the full control effect
#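 Antagonism measured as reduced calcium response to an EC80 dopamine addition following 180 s compound pre-read; cells were inducible HEK293 Trex D1 plated overnight at 30 C, read kinetically at 1 cycle/sec.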
# TRHR ag: activates the human TRH receptor. AID 493084. hit rate 0.18% among 360,000. TRHR cells, calcium flux fluo-8, FDSS agonist mode. activation, % at 2 µM; also: 0% is about no effect
#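 Fluo-8-loaded TRHR cells; 10 s baseline, compound added, kinetic Ca2+ fluorescence read 1/s, agonist mode.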
# D1 potentiator: human D1 dopamine receptor positive modulation | hit rate 0.036% among 360,000 | potentiation, % at 10 µM | HEK293 TREx D1 cells, calcium flux, dopamine EC20 potentiation | P21728; in the data active = potentiation above about 30%; also: 0% is about no effect
# Numbers without * were called inactive; . = not tested or not shown; ! = repeats disagree. Only some compounds are listed: those with a hit (about 4.7% of all), similar ones and a draw of the others. Rule as the data show it, unless noted: active = activation above about 30%; inactive = the rest.
SMILES,TRHR enhancer,D1 agonist,D1 antagonist,TRHR ag,D1 potentiator
CCn1cc([N+](=O)[O-])c(C(=O)N2N=C(c3ccc(OC)cc3OC)CC2c2ccccc2O)n1 (centres undefined),12.6,4.5,-31.2*,-0.4,-2.1
Cc1cc(NC(=O)CSc2ccccc2)no1,-5.1,0.8,-19.2,-0.2,-1.4
CC(OC(=O)c1ncc(Cl)c(Cl)c1Cl)C(=O)NC1CCCCC1C (centres undefined),-0.8,2.1,-32.1*,-0.4,0.0
CC(C)NC(=O)CC(c1ccccc1)c1cc(Br)ccc1O (centres undefined),8.1,44.1*,4.9,-1.1,2.0
CC(=O)c1ccccc1OC(=O)COc1ccc(Cl)cc1C,17.7,8.4,.,-0.4,-10.4
N/C(Cc1nc2ccccc2s1)=N\O,-0.6,4.2,10.3,1.6,-3.0
Cc1ccccc1C(=O)N/N=C/c1cccc2ccccc12,3.9,0.5,-89.1*,-0.2,4.7
COC(=O)c1c(NC(C)=O)c2c3c(sc2n1Cc1cc(C)ccc1C)CCCC3,1.1,0.9,7.8,0.6,5.5
COc1ccc(NC(=O)CCCn2c(=O)c3cccn3c3cccnc32)cc1Cl,-3.6,0.2,-3.1,-0.8,-1.1
Clc1ccc(/C=N/Nc2ccccn2)cc1,9.8,1.8,-30.7*,2.0,-9.4
Cc1ccc(C)c(N2CCN(C(=O)c3cccn3-c3nnc(N4CCCCC4)s3)CC2)c1,-11.0,2.1,16.0,-0.6,-0.6
COc1ccccc1CNN,33.1*,1.5,12.0,0.0,0.5
COc1ccc(C(=O)CCC(=O)N2CCN(c3cccc(Cl)c3)CC2)cc1,-6.0,11.6,-32.9*,-0.2,-3.8
Cc1ccc(S(=O)(=O)NCCC(=O)OCC(=O)Nc2cccc(Cl)c2)cc1,-5.5,7.3,-42.3*,-0.2,-4.6
COc1ccccc1NS(=O)(=O)c1ccc(C)c(C(=O)NC2CCN(Cc3ccccc3)CC2)c1,23.0,4.2,-6.3,0.1,-4.8
COc1ccc(N2CCN(CCCNC(=O)c3cnn(-c4ccc(F)cc4)c3-n3cccc3)CC2)cc1,1.2,41.4*,-16.6,-0.7,-0.6
CCCCCCN(CCCCCC)C(=O)Cc1c(-c2ccc(F)cc2)[nH]c2ccccc12,8.3,-0.6,-60.6*,0.0,-7.0
COc1ccc(N(C)S(=O)(=O)c2ccc(Cl)c(C(=O)NCC(C)(C)N3CCOCC3)c2)cc1,-3.7,4.1,-20.1,0.2,-1.9
CCOC(=O)c1c(C)[nH]c(C(=O)C(C)Cl)c1C (centres undefined),-4.2,1.0,-31.7*,-0.4,-12.9
CCC(C)N(C(=O)COc1ccc(-c2nnco2)cc1)C1CCS(=O)(=O)C1 (centres undefined),3.6,2.9,-53.7*,-0.2,-12.9
CCOC(=O)c1ccc(NC(=O)Nc2cc3c(cc2N2CCCC2)n(C)c(=O)n3C)cc1,3.0,1.6,-31.8*,0.1,-4.8
CC(/C=N/NC(=O)Cc1cc(=O)[nH][nH]1)=C\c1ccccc1,-9.2,57.1*,1.3,0.1,-9.3
COc1ccc(C(=O)N/N=C(/C)c2cccc(NC(=O)c3ccccc3F)c2)cc1,-1.1,4.0,-5.4,-0.6,3.0
COc1ccc(Oc2ccc(C(F)(F)F)cc2NC(=O)c2ccc(C)cc2)cc1,8.3,31.5*,-8.5,-1.9,5.1
CN(C)C(CNc1ccc(C(F)(F)F)cn1)c1ccccc1 (centres undefined),10.3,8.0,3.0,2.4,-7.3
SMILES,TRHR enhancer,D1 agonist,D1 antagonist,TRHR ag,D1 potentiator
COc1ccc(C(=O)NC2CC2)cc1OC1CCN(Cc2ccc(F)cc2F)CC1,4.6,1.0,-18.8,-0.4,-17.4
Cc1sc(NC(=O)CN2CCOCC2)c(C#N)c1C,-8.0,5.3,-18.2,-0.5,-3.3
Cc1ccc(-n2ncc(C(=O)NCCN3CCC(Cc4ccccc4)CC3)c2C2CCN(C(=O)OC(C)(C)C)CC2)cc1,18.1,56.2*,-9.6,-0.8,0.7
CCOC(=O)c1ccc(NC(=O)NCc2ccccc2)cc1,-9.9,6.6,-9.1,-0.2,-5.8
O=c1c(S(=O)(=O)c2ccccc2)cn(Cc2cccc(F)c2)c2cc(N3CCCC3)c(F)cc12,5.8,3.1,13.0,-0.6,0.1
CC(=O)c1ccc(NC(=O)c2cc(-c3ccc4c(c3)OCO4)on2)cc1,11.1,-0.6,-5.3,0.5,2.2
COc1ccc(NC(=O)CSc2nnc(NC(=O)Nc3ccccc3)s2)c(OC)c1,-0.7,-1.4,.,0.1,-1.5
O=C(NCCc1csc(-c2ccccc2)n1)c1cccs1,-7.8,5.0,-59.6*,-0.5,-16.6
O=C(NCCO)c1nc2ccccc2s1,-6.2,0.0,3.9,-0.3,-0.5
Cc1cc(/C=N/NC(N)=S)c(O)c(/C=N/NC(N)=S)c1,9.9,277.5*,1.1,147.6*,2.0
Cc1nnc(NC(=O)CSc2ncnc3c2cnn3-c2ccccc2C)s1,6.3,2.7,-5.1,0.1,-3.5
CN(C)CCCN(C(=O)c1ccc2c(c1)OCCO2)c1nc2ccc(Cl)cc2s1,20.8,33.4*,-22.9,3.2,-2.8
O=C1C=C(c2ccc(F)c(Cl)c2)C[C@@H](c2ccc(F)cc2)C1,-3.2,1.2,.,0.0,1.2
COc1ccc(-c2onc(C)c2C)cc1S(=O)(=O)N(C)Cc1ccco1,-3.6,5.7,-19.7,0.1,-6.0
c1ccc2c(c1)nc(N1CCOCC1)c1c3ccccc3[nH]c21,-5.0,3.8,-56.9*,-0.4,-3.8
CCOC(=O)C(NC(=O)c1ccccc1)(OCc1ccc(F)cc1)C(F)(F)F (centres undefined),-2.0,-1.5,-11.8,-0.1,-7.0
CCn1c(Cc2ccc(OC)cc2)nnc1SCC(=O)Nc1nc2ccccc2s1,-6.6,4.1,-31.3*,-0.5,-8.2
O=C(COc1ccc(Cl)cc1Cl)Nc1nnc(C2=COCCO2)o1,-7.8,1.8,-68.8*,0.1,-7.4
COc1ccc(Cn2c(-c3ccc(C)cc3)nc3c(c(=O)c4ccccc4n3C)c2=O)cc1,-3.8,39.0*,-0.2,-0.6,3.1
CC(=O)Nc1ccc(NC(=O)C2CC(=O)N(c3ccc(Cl)cc3)C2)cc1 (centres undefined),-2.2,2.0,-1.5,0.2,-2.3
O=C(OCc1cc(=O)n2nc(C3CC3)sc2n1)c1ccc(NC(=O)c2ccccc2Cl)cc1,-8.4,7.5,-27.9,1.5,0.1
OC(CN1CCCCC1)Cn1c2ccccc2c2ccccc21 (centres undefined),-0.8,15.7,4.8,2.3,-6.2
Cc1ccc(-n2nc3c(c2NC(=O)c2ccco2)CS(=O)(=O)C3)c(C)c1,3.1,0.7,-4.6,0.4,-3.9
Cc1ccc(/C=C/C(=O)c2c(C)nc3ccccn23)cc1,-5.9,-0.6,-71.5*,-2.3,-1.2
CCC(C)NC(=O)c1cc(CC(C)C)on1 (centres undefined),3.5,1.7,-30.4*,0.2,0.6
COc1cc(OC)c(N(C)C(=O)c2cn(C3CCCC3)c(=O)c3c2c2ccccc2n3C)cc1Cl,-6.1,4.0,-13.3,-0.5,-0.7

# Screening results as filed in PubChem.
